This is a sample that favours compounds with a hit; in the whole collection about 6% have one here.
PLK1 PBD inh – blocks phosphopeptide binding to human PLK1 polo-box domain | Plk1 PBD binding of FITC phosphopeptide, fluorescence polarization | Potency, µM, actives largely listed as inhibitors | hit rate 2.8% among 360,000 | AID 720504; note: series mostly up to about 57 µM; nearly all actives have a fitted effect of over 65% in size
Target sequence (P53350 whole entry, looked up, the tested form may be a part): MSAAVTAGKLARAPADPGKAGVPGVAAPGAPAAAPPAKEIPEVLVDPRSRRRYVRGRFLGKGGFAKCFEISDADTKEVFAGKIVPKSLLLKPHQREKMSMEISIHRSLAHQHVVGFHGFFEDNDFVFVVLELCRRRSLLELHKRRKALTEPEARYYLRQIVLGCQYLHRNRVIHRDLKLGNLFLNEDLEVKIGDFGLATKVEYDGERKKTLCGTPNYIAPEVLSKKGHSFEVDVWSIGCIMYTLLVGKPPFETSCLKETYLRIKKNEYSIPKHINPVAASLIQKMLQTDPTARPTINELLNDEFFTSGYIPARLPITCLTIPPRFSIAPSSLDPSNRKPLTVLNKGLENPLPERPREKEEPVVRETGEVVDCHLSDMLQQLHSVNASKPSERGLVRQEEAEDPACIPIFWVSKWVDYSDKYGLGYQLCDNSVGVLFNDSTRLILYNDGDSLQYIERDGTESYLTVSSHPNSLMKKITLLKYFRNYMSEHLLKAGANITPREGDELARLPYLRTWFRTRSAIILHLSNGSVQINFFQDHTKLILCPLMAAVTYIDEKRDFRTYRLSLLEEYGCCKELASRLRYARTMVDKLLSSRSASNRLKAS
Tau ThT inhib – tau fibrillization inhibition (ThT binding) | P10636 | recombinant tau K18 P301L, heparin-induced fibrillization, ThT fluorescence | Potency, µM (highest dose often 57.4 µM), most hits filed as inhibitors | hit rate 2.1% among 270,000; note: nearly all actives have a fitted effect of over 55% in size
Target sequence (P10636 561-689 P618L limits assumed): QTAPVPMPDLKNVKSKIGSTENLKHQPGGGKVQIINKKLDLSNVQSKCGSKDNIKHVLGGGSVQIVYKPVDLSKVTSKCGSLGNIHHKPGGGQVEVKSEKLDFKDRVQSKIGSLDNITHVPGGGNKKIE
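ThT emission at 510 nm, taken 1 hr after adding 30 uM dye, quantifies aggregates formed when 20 uM heparin acts on human tau K18 P301L for 6 hr at 37 C.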
Sfp PPTase inh – blocks B. subtilis Sfp PPTase activity; Potency, µM, most hits filed as inhibitors; Biochemical Sfp PPTase activity, qHTS; Q9F4F7; hit rate 3.5% among 310,000;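 note: the enzyme is Sfp with the accession as filed and its product quenches rhodamine fluorescence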
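Compounds were incubated with enzyme (final 15 nM) for 15 min at room temperature before substrate addition started the reaction. Fluorescence at 525 nm excitation, 598 nm emission was recorded immediately and after 30 minutes.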
VDR inhibitor – vitamin D3 receptor (human) inhibition | P11473 | VDR-SRC2-3 peptide fluorescence polarization, 2 h | Potency, µM, usual class: inhibitors | hit rate 0.93% among 400,000 | AID 504847
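Reagent solutions, kept cold and dark, are dispensed first; compounds are then pinned in at 23 nl, plates briefly spun, and incubated 2 h at ambient temperature. Inhibition of VDR–SRC2-3 peptide binding is read by fluorescence polarization.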
Tau fluor counter – counter-screen for tau fibril formation inhibitors | tau K18 P301L (four-repeat tau fragment) Alexa594 fluorescence, heparin fibrillization | Potency, µM (series often up to 57.7 µM) | hit rate 0.93% among 280,000 | AID 1463; note: nearly all actives have a fitted effect of over 55% in size
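Human K18 P301L tau (15 uM unlabeled plus 0.24 uM Alexa 594-labeled, final) in 100 mM sodium acetate pH 7 was mixed with compound and 20 uM heparin and incubated 6 hr at 37 C.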
Tau FP inhib – tau fibrillization inhibition (FP); K18 P301L tau heparin fibrillization, Alexa594 FP, 6 h; Potency, µM (doses to about 57.7 µM), most hits filed as inhibitors; AID 1468; hit rate 0.39% among 280,000; note: nearly all actives have a fitted effect of over 55% in size
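Quantitative HTS format: compounds meet 15 uM recombinant K18 P301L tau and Alexa 594-tau tracer in 100 mM sodium acetate pH 7; 20 uM heparin triggers fibrillization at 37 C over 6 hr; FP gives the signal.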
Hits are given with their value; n = inactive; u = inconclusive; x = no result shown; ! = not active in a repeat; [ ] = dose if it differs, or a comment. Calls come from the whole dose curve; as a rule, active = well fitted curve in the direction sought with a large enough effect; inconclusive = small, poorly fitted or top-dose-only effect, or another doubt; inactive = no such curve, though single readings can be large; an effect the other way counts as inactive or inconclusive.

SMILES	PLK1 PBD inh	Tau ThT inhib	Sfp PPTase inh	VDR inhibitor	Tau fluor counter	Tau FP inhib
Cc1ccc(NC(=O)Cn2c(CCC(=O)O)ccc2-c2cccs2)cc1Cl	n	u	39.8µM	n	n	n
O=C(Nc1cccc(Cl)c1)Nc1cc(S(=O)(=O)N2CCCCC2)ccc1Cl	n	n	n	n	u	11µM
CC[n+]1c(/C=C2\Sc3ccccc3N2C)ccc2cccc(C)c21	n	20µM	u	n	n	u
N=C1/C(=C\c2coc3ccccc3c2=O)C(=O)N=C2SC(c3ccncc3)=NN12	n	13µM	n	28µM	n	u
Cn1nnc(NC(=O)/C=C/c2ccco2)n1	n	n	n	n	n	n
COc1cccc(NC(=S)Nc2cc(C(=O)O)ccc2N2CC3CC(C2)c2cccc(=O)n2C3)c1 (stereo not drawn)	n	n	n	n	n	n
COc1ccc(-n2cc(-c3ccccc3)[nH]c2=S)cc1	n	n	n	n	n	n
CC1=CC(C)(C)Nc2ccc(OC(=O)CN3C(=O)c4ccccc4C3=O)cc21	n	u	n	n	15.8µM[quencher]	n
O=C(COc1ccccc1Cl)N1CCN(c2ccc([N+](=O)[O-])c(N3CCOCC3)c2)CC1	n	13µM	n	n	u	n
Cc1ccccc1OCC(=O)N/N=C/C=C/c1ccccc1	29.9µM	u	n	u	n	n
O=C(Nc1ccc(N2CCOCC2)cc1)c1ccc([N+](=O)[O-])cc1	n	2.8µM	n	n	n	n
O=C(CNC(=O)c1ccccc1F)NCCOc1ccccc1Cl	26.7µM	n	n	n	n	n
COc1ccc(N=Nc2n(C)c3ccccc3[n+]2C)cc1	x	3.2µM	50µM	x	u	u
COc1ccc(S(=O)(=O)Cc2ccc(C(=O)N3CCN(c4ccccn4)CC3)o2)cc1	n	n	n	n	n	n
CC(=O)N1CCn2c3c(c4cc(C)ccc42)CCCC31 (stereo not drawn)	n	n	n	n	n	n
N#Cc1cc2c(=O)n3ccccc3nc2n(-c2nnc(SCc3ccccc3Cl)s2)c1=O	x	n	x	n	u	n
CCCCn1c(SCC(=O)OCC)nc2c1c(=O)[nH]c(=O)n2C	26.7µM	n	n	n	n	n
COCCOC(=O)c1c(C)n(C)c2ccc(OC(=O)c3c(OC)cccc3OC)cc12	9.5µM	x	28µM	u	x	x
CN(C)/C=N/C(=S)Nc1ccc(Cl)c(Cl)c1	24µM	n	n	u	n	n
CCOc1ccc(CCN2C(=O)C(=O)N([C@@H](CC(C)C)CN3CCC[C@H]3CN3C(=O)C(=O)NC[C@@H]3Cc3ccccc3)C[C@@H]2Cc2ccccc2)cc1	n	x	x	x	x	x
COC(=O)Cn1ncn2c(cc3oc(C)cc32)c1=O	n	n	56µM	n	n	n
CCOCC(=O)Nc1nnc(COCC)s1	u	n	n	n	n	n
Cc1ccc2cc(C(c3nnnn3C3CCCC3)N(Cc3ccccc3)Cc3ccco3)c(=O)[nH]c2c1 (stereo not drawn)	n	n	u	n	n	n
Cc1[nH][nH]c(=O)c1C(c1ccc(Cl)cc1)c1c(C)[nH][nH]c1=O	29.9µM	x	n	n	x	x
COc1ccc(NC(=O)CSc2nc(-c3ccc(OC)c(OC)c3)[nH]c2-c2ccc(C)cc2)cc1	x	n	x	n	4.5µM[quencher]	n
SMILES	PLK1 PBD inh	Tau ThT inhib	Sfp PPTase inh	VDR inhibitor	Tau fluor counter	Tau FP inhib
COc1cccc(-n2nnc3c(=O)n(Cc4ccc(C)cc4)cnc32)c1	n	n	n	n	n	n
Cc1ccc(C(=O)Nc2nnc(S(=O)(=O)N(C)Cc3ccc(Cl)cc3)s2)cc1	x	n	x	n	n	n
CN(C)c1ccc(N2C(=O)CC(Nc3ccc(N4CCOCC4)cc3)C2=O)cc1 (stereo not drawn)	n	14µM	n	n	n	n
N/C(=N\N=C\c1ccc(Cl)cc1)N/N=C/c1ccc(Cl)cc1	x	x	79µM	u	x	x
COC(=O)c1ccccc1NC(=O)c1sc(=S)n(C)c1N	5.97µM	u	25.1µM	n	u	n
Nc1ncnc2c1ncn2[C@@H]1O[C@H](CNC(=O)[C@H](N)Cc2cscn2)[C@@H](O)[C@H]1O	n	x	x	n	x	x
COc1ccc(-c2cc(C(F)F)n3ncc(C(=O)N4CCc5ccccc54)c3n2)cc1	6.7µM	n	n	u	n[2.34 µM]	n[2.34 µM]
CCCCOC(=O)CCNc1n[nH]c(=O)[nH]c1=O	n	n	n	n	n	n
O=C(N/N=C/c1ccccc1Cl)c1ccncc1	n	x	n	n	x	x
O=C(Nc1ccc(N2CCOCC2)cc1)c1cccc(-n2cnnc2)c1	n	x	n	n	x	x
CCNC(=S)N1CCCCC1CO (stereo not drawn)	n	n	n	n	n	n
Cc1cccc(-n2cnc(C(=O)NC3CCCCCC3)c2)n1	23.8µM	n	n	n	n	n
O=C(O)c1ccn2c(C(=O)c3ccc(Cl)cc3)c(-c3ccccc3)cc2c1	38µM	u	n	n	n	n
O=C(O)c1ccccc1NC(=O)C1CCN(S(=O)(=O)c2cccc3nsnc23)CC1	n	x	n	n	x	x
CCOC(=O)C1CCN(c2ncnc3c2nnn3C)CC1	x	n	x	n	n	n
COC(=O)CCc1nc2ccccc2nc1OC	n	n	n	n	n	n
CSc1nc(SCCO)c2sc3nc(-c4ccco4)c4c(c3c2n1)CC(C)(C)OC4	n	u	20µM	n	n	n
Cc1cc(C)n(-c2nc(N(c3ccccc3)c3ccccc3)nc(-n3nc(C)cc3C)n2)n1	n	20µM	50µM	n	n	u
COc1ccccc1NC(=O)c1sc2nc3c(cc2c1N)CCCCCC3	x	u	x	n	u	n
COc1ccccc1Cn1c(=S)[nH]c2cc(C(=O)N3CCCC(C)C3)ccc2c1=O (stereo not drawn)	n	x	x	x	x	x
COc1ccccc1C(=O)NCC(=O)NNc1ncnc(N)c1[N+](=O)[O-]	x	n	7.1µM	x	n	n
CC1CCCC(C)N1C(=S)NCc1ccco1 (stereo not drawn)	u	u	35.5µM	n	n	n
CC(=O)Oc1ccc(-c2csc(Nc3ccccn3)n2)cc1	n	x	x	x	x	x
CCOC(=O)C1=C(C)NC2=C(C(=O)c3ccccc32)C1c1cccc2ccccc12 (stereo not drawn)	n	u	n	n	14µM[quencher]	n
CCOCCn1c(N2CCCC2)nc2c1c(=O)[nH]c(=O)n2C	n	x	40µM	n	x	x
SMILES	PLK1 PBD inh	Tau ThT inhib	Sfp PPTase inh	VDR inhibitor	Tau fluor counter	Tau FP inhib
CCc1nc2ccc(C(=O)Nc3ccc(NC(C)=O)cc3)cn2c1N(CCC(C)C)CCN(C)C	n	x	x	x	x	x
COc1ccccc1NC(=O)Cn1cc(S(=O)(=O)Cc2ccccc2)c2ccccc21	x	n	x	n	u	n
CCOC(=O)NC1(NC(C)C)Oc2ccccc2O1	u	u	u	n	n	n
Cc1cccnc1Nc1nc(-c2ccc(O)cc2O)cs1	18.9µM	n	44.7µM	n	n	n
CCCCc1nnc(NC(=O)CSc2nc(O)c(-c3ccccc3)c(=O)[nH]2)s1	n	u	u	n	n	n
CC1(C(=O)Nc2ccccc2F)CCN1C(=O)Cc1ccc(-c2ccccc2)cc1 (stereo not drawn)	n	x	x	x	x	x
O=C(NCc1cccnc1)c1ccc(Cl)c(S(=O)(=O)N2CCCCCC2)c1	27µM	n	n	u	n	n
